The record followed here is PubChem BioAssay (NCATS).

Records with an inconclusive call do not appear. Values without a mark were called inactive. The source made the active and inactive calls. Calls follow the shape of the dose curve; as a rule, active = well fitted curve in the direction sought with a large enough effect; inconclusive = small, poorly fitted or top-dose-only effect, or another doubt; inactive = no such curve, though single readings can be large; an effect the other way counts as inactive or inconclusive. Where a SMILES comes first, the peptide text is derived from it. [ ]: non-standard residue; d: D form. 2Abz = Nc1ccccc1C(=O)O

Test [1] is described as follows: Primary qHTS for inhibitors of nuclear receptor binding SET domain protein 2 (NSD2) in an isogenic RCH-ACV NSD2 p.E1099K mutant (9B) (AID 1645876).
Test [2] in a line: Primary qHTS for inhibitors of nuclear receptor binding SET domain protein 2 (NSD2) in an RCH-ACV wild type WT cells (2C) (AID 1645877).
% is scaled to controls: 0 for no effect and ±100 for the full control effect.
Also: nearly all actives have a fitted effect of over 70% in size.

Regarding `CC[C@H]1OC(=O)[C@H](C)[C@@H](O[C@H]2C[C@@](C)(OC)[C@@H](O)[C@H](C)O2)[C@H](C)[C@@H](O[C@@H]2O[C@H](C)C[C@H](N(C)C)[C@H]2O)[C@@](C)(O)C[C@@H](C)[C@@H]2N[C@@H](COCCOC)OC([C@H]2C)[C@]1(C)O`, the Potency entry in test [1] and in test [2] was “inactive” each time.

For the compound `C=C1[C@H]2CC[C@]3(O)[C@@](CC[C@@H]4[C@](C)(C(=O)O)CCC[C@]43C)(C2)[C@H]1OC(=O)/C(C)=C\C`, the Potency entry in test [1] and in test [2] was “inactive” each time.

For `C/C=C(\C)C(=O)O[C@H]1[C@H](O)[C@]2(COC(C)=O)[C@H](O)C[C@]3(C)C(=CCC4[C@@]5(C)CC[C@H](O[C@@H]6O[C@H](C(=O)O)[C@@H](O[C@@H]7O[C@H](CO)[C@@H](O)[C@H](O)[C@H]7O)[C@H](O)[C@H]6O[C@@H]6O[C@H](CO)[C@@H](O)[C@H](O)[C@H]6O)[C@](C)(CO)C5CC[C@]43C)[C@@H]2CC1(C)C` (stereo not given in full), in test [1], the activity change, negative = viability loss is 0.0444% [at 9.23 µM]. For the same compound, the activity change, negative = cell killing in test [2] was -12.8% [at 9.23 µM].

As for `CC(O)C(O)/C=C/C=C/C(=O)O[C@@H]1C=C2COC(=O)[C@]2(O)[C@@]2(C)CCCC(C)(C)C12` (stereo not given in full), the Potency entry in test [1] and in test [2] was “inactive” in each case.

For `CC(=C/C(=O)O)/C=C/[C@]1(O)[C@@]2(C)CO[C@]1(C)C[C@H](O[C@@H]1O[C@H](CO)[C@@H](O)[C@H](O)[C@H]1O)C2`, the Potency entry in test [1] and in test [2] was “inactive” throughout.

`CC(=O)OC(CSC1CCC(=O)OC(C)CCC(=O)C1)C(=O)O` (stereo not given): the Potency entry in test [1] and in test [2] was “inactive” throughout.

For the compound `C=C1C[C@]23C[C@H]1CC[C@H]2[C@]1(C)CCC[C@@]2(CO)C(=O)O[C@H]([C@H]21)[C@@H]3O`, the Potency entry in test [1] and in test [2] was “inactive” throughout.

With `CCC(NC(=O)CC(NC(=O)C(CO)NC(=O)C(CC)NC(=O)c1ccc[nH]1)c1ccccc1)C(=O)O` (stereo not given), the Potency entry in test [1] and in test [2] was “inactive” throughout.

Take `C=CC(C)(O)CC/C=C(\C)C(=O)OCC1OC(OC2CCC3(C)C(CCC4(C)C3CC=C3C5CC(C)(C)C(O)CC5(C(=O)O)CCC34C)C2(C)C)C(O)C(OC2OC(CO)C(O)C(OC3OC(CO)C(O)C(OC4OC(COC5OC(CO)C(O)C(O)C5O)C(O)C(O)C4O)C3O)C2O)C1O` (stereo not given): the outcome in test [1] is “inactive [at 9.23 µM]”. For the same compound, in test [2], the activity change, negative = cell killing was 4.93% [at 9.23 µM].

For the compound `C[C@]1(O)CC[C@@H]2C(C(=O)O)=CO[C@@H](O[C@@H]3O[C@H](COC(=O)c4ccc(O)cc4)[C@@H](O)[C@H](O)[C@H]3O)[C@@H]21`, the Potency result in test [1] and in test [2] was “inactive” each time.

With `CC(C)CC1(C(=O)OCc2ccc(O[C@@H]3O[C@H](CO)[C@@H](O)[C@H](O)[C@H]3O)cc2)CC(=O)OC(C(=O)O)CC(=O)OCC2OC(O1)C(OC(=O)/C=C/c1ccc(O)cc1)C(O)C2O` (stereo not given in full), the activity change, negative = viability loss in test [1] was 1.01% [at 9.23 µM]. Further, the activity change, negative = cell killing in test [2] was 0.208% [at 9.23 µM].

Turning to `COc1c2c(c(C)c3c1C(=O)OC3)O[C@@]1(C)C[C@@H](O)[C@]34O[C@](OC)(CC[C@]3(C)[C@H]1C2)OC4(C)C`, the Potency entry in test [1] and in test [2] was “inactive” throughout.

Take `CC(C)=CCC[C@](C)(O[C@@H]1O[C@H](CO[C@@H]2OC[C@@H](O)[C@H](O)[C@H]2O)[C@@H](O)[C@H](O)[C@H]1O)[C@H]1CC[C@]2(C)[C@@H]1[C@H](O)C[C@@H]1[C@@]3(C)CC[C@H](O[C@@H]4O[C@H](CO)[C@@H](O)[C@H](O)[C@H]4O[C@@H]4O[C@H](CO)[C@@H](O)[C@H](O)[C@H]4O)C(C)(C)[C@@H]3CC[C@]12C`: the Potency result in test [1] and in test [2] was “inactive” each time.

For `C/C=C/C=C/C=C/C(=O)O[C@@H]1[C@@H](OC)C2=C(C(=O)N(C(C)C(=O)O)C2)[C@@]2(C)CCCC(C)(C)[C@H]12` (stereo not given in full), the Potency result in test [1] and in test [2] was “inactive” each time.

For the compound `COc1ncc(-c2ccc3c(Nc4cc(Oc5cc(F)cc(F)c5)cc(C(=O)O)c4)c(S(=O)(=O)NC4CC4)cnc3c2)c(OC)n1`, the Potency entry in test [1] and in test [2] was “inactive” in each case.

With `CCC(C)C(=O)O[C@@H]1[C@@H](O)[C@@H](O[C@H]2O[C@H](CO)[C@@H](O)[C@H](O)[C@H]2O)O[C@H](CO)[C@H]1O` (stereo not given in full), the Potency result in test [1] and in test [2] was “inactive” in each case.

For the compound `C=CCc1ccc(O[C@@H]2O[C@H](CO)[C@@H](O)[C@H](O)[C@H]2O)c(OC)c1`, the Potency result in test [1] and in test [2] was “inactive” throughout.

Take `CC(=O)c1c(C)cc(O[C@@H]2O[C@H](CO)[C@@H](O)[C@H](O)[C@H]2O)cc1O`: the Potency entry in test [1] and in test [2] was “inactive” in each case.

In the case of `O=C(O[C@H]1[C@@H]2C=CO[C@@H](O[C@@H]3O[C@H](CO)[C@@H](O)[C@H](O)[C@H]3O)[C@@H]2[C@@]2(CO)O[C@@H]12)c1ccc(O)c(O)c1`, the Potency result in test [1] and in test [2] was “inactive” in each case.

For `C=C[C@H]1[C@H](O[C@@H]2O[C@H](CO)[C@@H](O)[C@H](O)[C@H]2O)OC=C(C(=O)OC)[C@H]1C[C@@H]1N[C@H](C(=O)O)Cc2c1[nH]c1ccccc21`, the Potency entry in test [1] and in test [2] was “inactive” throughout.

Consider `C=C(C)[C@H]1C[C@@H](O)C(=C)CC[C@@H](O)C(=C)[C@@H](O)C1`, for which the Potency result in test [1] and in test [2] was “inactive” throughout.

For `c1ccc(Cc2ncc3c(n2)CCNCC3)cc1`, the Potency entry in test [1] and in test [2] was “inactive” in each case.

With `NS(=O)(=O)NCCNc1nonc1C(=Nc1ccc(F)c(Br)c1)NO`, the Potency entry in test [1] and in test [2] was “inactive” in each case.

For `OC1COC(OCC2OC(OCCc3ccccc3)C(O)C(O)C2O)C(O)C1O` (stereo not given), the Potency result in test [1] and in test [2] was “inactive” throughout.

Consider `COC1CC(OC2CCC3(C)C(=CCC4C3CCC3(C)C(C(C)O)CCC43O)C2)OC(C)C1OC1OC(C)C(OC2OC(COC3OC(COC4OC(CO)C(O)C(O)C4O)C(O)C(O)C3O)C(O)C(O)C2O)C(OC)C1O` (stereo not given), for which the outcome in test [1] and in test [2] was “inactive [at 9.23 µM]” in each case.

Turning to `C1CCN2CC3C[C@@H](CN4CCCC[C@@H]34)[C@H]2C1`, the Potency entry in test [1] and in test [2] was “inactive” in each case.

On to `C/C=C(/C)C(=O)O[C@H]1C=C(C)C[C@H](OC(=O)c2ccc(O)cc2)C2[C@](O)(C(C)C)CC[C@@]21C` (stereo not given in full), for which the Potency entry in test [1] and in test [2] was “inactive” in each case.

With `C[C@@H]1O[C@@H](OC[C@H]2O[C@@H](OCC3CCC4CC3C4(C)C)[C@H](O)[C@@H](O)[C@@H]2O)[C@H](O)[C@H](O)[C@H]1O` (stereo not given in full), the Potency result in test [1] and in test [2] was “inactive” in each case.

On to `C[C@@H](O)[C@H](N)C(=O)N1CCC[C@H]1C(=O)N1CCC[C@H]1C(=O)N[C@H](C(N)=O)[C@@H](C)O` (H-TPPT-NH2), for which the activity change, negative = viability loss in test [1] was 0.764% [at 9.23 µM]. Besides, the activity change, negative = cell killing in test [2] was -0.759% [at 9.23 µM].

Regarding `CC1=C(CC(=O)O)c2cc(F)ccc2C1=Cc1ccc(S(C)(=O)=O)cc1`, the Potency entry in test [1] and in test [2] was “inactive” each time.

As for `CC1=C2C(=O)C=C(CO)[C@@H]2[C@H]2OC(=O)[C@H](C)[C@@H]2[C@@H](O)C1`, the Potency entry in test [1] and in test [2] was “inactive” in each case.

As for `CC/C=C/CC1=C(CCCCCCCC(=O)O)CCC1=O`, the Potency entry in test [1] and in test [2] was “inactive” each time.

As to `C[C@]12CCC[C@](C)(C(=O)O)C1CCC13C=C(CO)C(CCC12)C3` (stereo not given in full), the Potency entry in test [1] and in test [2] was “inactive” in each case.

With `COc1cc([C@H]2OC[C@]3(OC(C)=O)[C@@H](c4ccc(O[C@@H]5O[C@H](CO)[C@@H](O)[C@H](O)[C@H]5O)c(OC)c4)OC[C@H]23)ccc1O`, the Potency result in test [1] and in test [2] was “inactive” in each case.

Turning to `CCC(C)C1NC(=O)C2CCCN2C(=O)C(C(C)C)NC(=O)c2ccccc2NC(=O)C(Cc2ccc(O)cc2)NC(=O)C(C)NC(=O)C(C(C)O)NC1=O` (stereo not given) (cyclo([2Abz]VPITAY); configuration not given here), the Potency result in test [1] and in test [2] was “inactive” throughout.

Turning to `COC1CCCC/C(C)=C/C2C=C(C)C(C)C3C(CC(C)C)NC(=O)C23C(=O)C1` (stereo not given), the Potency result in test [1] and in test [2] was “inactive” in each case.

Take `C=C1C(=O)O[C@H]2[C@H]1[C@@H](OC(=O)C(C)CO)C[C@@]1(C)[C@H](O)CCC(=O)[C@H]21` (stereo not given in full): the Potency result in test [1] and in test [2] was “inactive” in each case.

On to `CC1=C(C)C(=O)OC(C(C)(O)C2CCC3C4CC=C5CC(OC6OC(COC7OC(CO)C(O)C(O)C7O)C(O)C(O)C6O)CC(O)C5(C)C4CCC32C)C1` (stereo not given), for which the Potency entry in test [1] and in test [2] was “inactive” in each case.

With `C=C(C)[C@@H](C)[C@H]1O[C@]23C[C@]4(CO2)C(CCC2[C@@]5(C)CC[C@H](O[C@@H]6OC[C@H](O)[C@H](O[C@@H]7O[C@H](CO)[C@@H](O)[C@H](O)[C@H]7O)[C@H]6O[C@@H]6O[C@@H](CO)[C@H](O)[C@H]6O)C(C)(C)C5CC[C@]24C)C3[C@@](C)(O)[C@@H]1OC(C)=O` (stereo not given in full), the outcome in test [1] and in test [2] was “inactive [at 9.23 µM]” throughout.

As to `CC1(C)CC2C(C1)C1(C)CCC13OC3(CO)C2O` (stereo not given), the Potency entry in test [1] and in test [2] was “inactive” throughout.

For `CC1CCC2(C(=O)OC3OC(CO)C(O)C(O)C3O)CCC3(C(=O)O)C(=CCC4C5(C)CCC(OC6OC(C)C(O)C(O)C6O)C(C)(C)C5CCC43C)C2C1C` (stereo not given), the Potency entry in test [1] and in test [2] was “inactive” throughout.

As for `O=C(c1ccc(F)cc1)C1CCN(CCn2c(=O)nc3n(c2=O)CCCC3)CC1`, the Potency entry in test [1] and in test [2] was “inactive” each time.

On to `COc1cc(/C=C/C(=O)OC2CC(C)=C(C(=O)O)/C2=C/CO[C@@H]2O[C@H](CO)[C@@H](O)[C@H](O)[C@H]2O)ccc1O` (stereo not given in full), for which the Potency result in test [1] and in test [2] was “inactive” each time.

As to `COc1cc2c(cc1O)C1(Cc3ccc4c(c3C1=O)OCO4)N(C)CC2` (stereo not given), the Potency entry in test [1] and in test [2] was “inactive” throughout.

As to `CC(=O)N(O)CCCCCN1C(=O)CCC1=O`, the Potency result in test [1] and in test [2] was “inactive” in each case.

Consider `CC(=O)N[C@H]1CCN(c2ccc(C3=NOC(CN[S+](=O)([O-])C(C)C)C3)cc2F)C1` (stereo not given in full), for which the Potency entry in test [1] and in test [2] was “inactive” throughout.

Regarding `COc1cc(C2Oc3c(O)cc(CCCO)cc3C2CO)ccc1O[C@H]1O[C@H](C)[C@@H](O)[C@H](O)[C@@H]1O` (stereo not given in full), the Potency result in test [1] and in test [2] was “inactive” each time.

Regarding `COc1c(OC2OC(CO)C(O)C(O)C2O)ccc(O)c1C(=O)OCc1ccccc1O[C@@H]1O[C@H](CO)[C@@H](O)[C@H](O)[C@H]1O` (stereo not given in full), the Potency result in test [1] and in test [2] was “inactive” throughout.

On to `CC[C@H](C)/C=C(C)/C=C/C(=O)Cc1cc(O)c(C)c(O)c1C=O`, for which the Potency entry in test [1] and in test [2] was “inactive” each time.

Consider `CC1(C)CC[C@]2(C(=O)O[C@@H]3O[C@H](CO)[C@@H](O)[C@H](O)[C@H]3O)CC[C@]3(C)C(=CCC4[C@@]5(C)C[C@@H](O)[C@H](O)C(CO)(CO)C5CC[C@]43C)C2[C@@H]1O` (stereo not given in full), for which the Potency entry in test [1] and in test [2] was “inactive” throughout.
